Test results published in PubChem BioAssay AID1460 (National Center for Advancing Translational Sciences (NCATS), 2008).
Among all 270,000 compounds or so, about 5,800 (2.1%) were called active. Inconclusive results (about 16%) are left out. The sample holds actives, similar compounds and a random draw of the others, so the mix is not that of the screen. Values without a mark were called inactive. The call rests on the fitted dose curve; in most records, active means well fitted inhibition curve with a large enough effect; inconclusive means small, poorly fitted or top-dose-only effect; inactive means flat fitted curve, though single readings scatter.

Molecular target: Microtubule-associated protein tau (Homo sapiens) (UniProt P10636)
Assay: qHTS for Inhibitors of Tau Fibril Formation, Thioflavin T Binding; further: nearly all actives have a fitted effect of over 55% in size
Conditions: recombinant tau K18 P301L (four-repeat tau fragment), heparin-induced fibrillization, ThT fluorescence; series mostly up to 57.4 µM; activity, negative = inhibition: at the top concentration
Excerpt: NIH Molecular Libraries Probe Production Network [MLPCN]
NIH Chemical Genomics Center [NCGC]
Assay Provider: Carlo Ballatore, University of Pennsylvania
The microtubule-associated protein tau is an abundant protein in the axons of neurons that stabilizes microtubules. With its ability to modulate microtubule dynamics, tau contributes directly or indirectly, to key structural and regulatory cellular functions. Particularly important is the influence tau exerts on axonal transport, which allows signaling molecules, trophic factors and other essential cellular constituents to travel along the axons. Under pathological conditions, tau becomes sequestered into insoluble aggregates called neurofibrillary tangles. This phenomenon is believed to have pathological consequences by promoting axonal transport deficits that ultimately lead to synaptic dysfunction and neuronal loss. To identify inhibitors of tau aggregation, a heparin-induced tau fibril formation assay was used that employed a recombinantly expressed fragment of tau, K18 (Q242-E372), bearing a P301L mutation (Gustke et al. 1994; Hong et al. 1998). This assay monitors tau fibrillization by Thioflavin T (ThT) fluorescence.
Gustke, N., B. Trinczek, et al. (1994). "Domains of tau protein and interactions with microtubules." Biochemistry 33(32): 9511-22.
Hong, M., V. Zhukareva, et al. (1998).
Li, W. and V. M. Lee (2006).
von Bergen, M., S. Barghorn, et al. (2001). "Mutations of tau protein in frontotemporal dementia promote aggregation of paired helical filaments by enhancing local beta-structure." J Biol Chem 276(51): 48165-74.
NCGC Assay Protocol Summary:
For screening, 2 uL/well human K18 P301L (15 uM unlabeled and 0.24 uM Alexa 594-labeled tau, final concentrations) in reagent buffer (100 mM sodium acetate pH 7) was dispensed into black solid 1536-well plates (Grenier) using a solenoid-based dispenser. Following transfer of 23 nL compound or DMSO vehicle by a pin tool, 2 uL/well heparin (20 uM final concentration) in reagent buffer was added and the plate centrifuged 15 s at 1000 RPM. Plates were incubated 6 hr at 37 C and then 1 uL/well ThT (30 uM final concentration) was added. After a 1 hr ambient incubation, the plates were read by an Envision (Perkin Elmer) to monitor ThT fluorescence (450/8 nm excitation and 510/23 nm emission).
Keywords: NIH Roadmap, MLPCN, MLI, MLSMR, NCGC, qHTS, tau, tauopathies, Alzheimer's disease, fibril, neurodegeneration, aggregation
On the % scale 0 is the no-effect control and ±100 the full control effect; potency means the concentration at half of the fitted maximal effect.

Chain of Microtubule-associated protein tau (Homo sapiens) (P10636 561-689 P618L limits assumed): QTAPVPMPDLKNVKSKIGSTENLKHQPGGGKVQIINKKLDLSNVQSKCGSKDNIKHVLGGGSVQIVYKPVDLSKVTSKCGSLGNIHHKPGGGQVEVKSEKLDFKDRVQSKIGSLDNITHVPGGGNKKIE

SMILES	activity, negative = inhibition	Potency
Cc1[nH]c2ccccc2c1/C=N\NC(=O)Cn1nnc(-c2ccccc2)n1	3.95%	–
CCOc1ccc(OCC)c(NC(=O)c2cc(C)nc3c2c(C)nn3-c2cccc(Cl)c2C)c1	-9.07%	–
O=C(O)Cc1sc(-c2ccc(C(=O)O)cc2)nc1-c1ccccc1	2.5%	–
CCCCOC(=O)/C(C#N)=C/c1ccc(-c2cccc(C(F)(F)F)c2)o1	-16.5%	–
CCOC(=O)c1c(NC(=S)NC(=O)c2ccco2)sc2c1CCCC2	-18%	–
CCOc1ccc(NC(=O)c2cn(C3CCCCC3)c(=O)c3c2c2ccccc2n3C)cc1	-9.2%	–
O=C(CSc1nc2ccc([N+](=O)[O-])cc2[nH]1)c1ccc(Cl)cc1	-14.3%	–
Cc1ccnc(Nc2nc3ccccc3s2)n1	-16%	–
Cc1ccc2nc(SCc3nnc(-c4ccccc4[N+](=O)[O-])o3)c(C#N)cc2c1	-1.14%	–
Cc1ccc(Nc2c3c(nc4ccccc24)CCC3)cc1	-3.18%	–
COc1ccc(NC(=O)Nc2cccc(-c3noc(C)n3)c2)cc1	-6.06%	–
COc1cc(NS(=O)(=O)c2ccc(N=Cc3c(C)[nH]n(-c4ccccc4)c3=O)cc2)nc(OC)n1	-9.16%	–
CCOc1ccc(/C=N/NC(=O)C(C)Sc2ccccn2)cc1OCC (configuration not stated)	-11%	–
CCC(=O)Nc1c(C(=O)N2CCN(c3ccc(F)cc3)CC2)oc2ccccc12	-8.2%	–
O=C(NCc1cccnc1)C(=O)NCC(c1cccnc1)N1CCN(c2ccccc2)CC1 (configuration not stated)	-1.85%	–
O=C(Cn1cnc2c(oc3ccccc32)c1=O)Nc1ccc(OC(F)(F)F)cc1	5.46%	–
CC(=O)N1c2ccc(S(=O)(=O)N3CCCCCC3)cc2CC1C(=O)NCc1ccccc1C (configuration not stated)	-5.53%	–
Cc1ccccc1C(CC(=O)c1cccs1)C(C#N)C#N (configuration not stated)	–	25.1 µM (active)
Cc1nn(C(C)C(=O)Nc2ccc(C(C)C)cc2)c(=O)c2c1sc1ccccc12 (configuration not stated)	4.79%	–
NNc1nc2c(Cl)cccc2s1	–	22.4 µM (active)
CC(=O)c1ccc(NC(=O)CSc2nc(-c3ccccc3F)nc3c2c(=O)n(C)c(=O)n3C)cc1	-4.07%	–
Cc1ccc(C(=O)COC(=O)CCCC(=O)NC2CCCCC2)cc1[N+](=O)[O-]	-0.262%	–
O=C1c2ccccc2C2=Nc3ccccc3SC(c3ccccc3F)C12 (configuration not stated)	–	7.94 µM (active)
NS(=O)(=O)c1ccc2nc(NC(=O)COc3ccccc3)sc2c1	1.18%	–
COc1ccc(-c2cc(C3CCN(c4ncccc4[N+](=O)[O-])CC3)[nH]n2)cc1	–	8.91 µM (active)
O=Cc1cn(Cc2ccccc2)nc1-c1cccnc1	-0.733%	–

SMILES	activity, negative = inhibition	Potency
Oc1c(Cl)cc(Cl)c(Cl)c1Cc1c(O)c(Cl)cc(Cl)c1Cl	–	20 µM (active)
O=C(c1ccc(Cl)cc1)c1ccc(OCC(O)CN2CCCCC2)cc1 (configuration not stated)	-6.29%	–
Cc1[nH]n(-c2ccc(Cl)cc2)c(=O)c1/C=N/n1c(C)nc2ccccc2c1=O	-19.5%	–
Cc1ccc(NC(=O)c2c(NC(=O)CCC(=O)O)sc3c2CCCCC3)cc1	–	25.1 µM (active)
CCCC(=O)Nc1ccc(C(=O)N/N=C/c2ccc[nH]2)cc1	–	15.8 µM (active)
COc1ccc(Cc2nc3ccc(C(=O)NCc4ccc(OC)cc4OC)cc3o2)cc1	-16.5%	–
Cc1ccc(-c2cc(-c3coc4ccccc4c3=O)c3c(n2)-c2cc(Cl)ccc2OC3)cc1	-12.1%	–
C#CCOc1ccc(C2CC(=O)Nc3c2c(C)nn3-c2nc(C)cc(C)n2)cc1 (configuration not stated)	-6.86%	–
O=C(CN1C2=NCCN2c2ccccc21)c1cccs1	2.91%	–
CCC(C)Cn1c(O)cc2nn(-c3nc4ccccc4s3)c(=O)c-2c1C (configuration not stated)	–	31.6 µM (active)
NC(=O)c1sc2nc3c(c(-c4ccccc4)c2c1N)CCC3	-18%	–
Cc1nc2ccccc2nc1N/N=C/c1ccc(O)cc1O	–	14.1 µM (active)
O=C(Cc1ccc(Br)cc1)N1CCN(c2ccccn2)CC1	3.26%	–
Nc1c(C(=O)c2cccs2)sc2nsc(SCCN3CCCCC3)c12	–	4.47 µM (active)
COc1ccc(C)cc1NC(=O)C(=O)NCCc1sc(-c2cccc(C)c2)nc1C	-12.3%	–
Cc1c(Cl)cccc1-c1ccc(CNCCCSc2nnnn2C)o1	-6.19%	–
O=C(NCc1ccco1)C1CCCN(S(=O)(=O)c2ccccc2)C1 (configuration not stated)	9.5%	–
N#C/C(=C/c1ccc(N2CCCCC2)o1)C(=O)NCCc1c[nH]c2ccccc12	–	4.47 µM (active)
CCN1CCC(N(Cc2ccc(F)cc2)C(=O)Nc2cc(C)ccc2C)CC1	-6.42%	–
COc1ccccc1NC(=O)Cn1cnc2ccc(S(=O)(=O)N3CCC(C)CC3)cc2c1=O	9.3%	–
Cc1cc(-c2n[nH]c(=S)n2/N=C/C(Br)=C/c2ccccc2)n[nH]1	–	12.6 µM (active)
CCCN(CCC)C(=O)C1CCCN(c2ncnc3c2nc2n3CCCCC2)C1 (configuration not stated)	-2.59%	–
CCOc1ccc(N=C2SC(C(=O)O)CC(=O)N2C)cc1 (configuration not stated)	8.58%	–
Cc1c(CCNC(=O)c2ccc(C(F)(F)F)cc2)sc2nc(-c3ccc(F)cc3)nn12	2.81%	–
COc1cccc(NC(=O)c2ccc3c(SCC(=O)O)c4c(nc3c2)CCCC4)c1	0.652%	–
CCOc1ccc(NC(=O)c2cc(S(=O)(=O)N3CCCC3)c[nH]2)cc1	-8.62%	–

SMILES	activity, negative = inhibition	Potency
O=C(NCc1ccccc1)c1cccc(NC(=O)N2CCSc3ncccc32)c1	5.68%	–
S=C(NCCc1ccccc1)N1CCCCC1	-8.68%	–
COc1ccc(N2CCN(C(C)=C3C(=O)c4ccccc4C3=O)CC2)cc1	18.2%	–
CC(=O)N1CCCc2cc(S(=O)(=O)Nc3ccc(Cl)cc3F)ccc21	-5.83%	–
COc1ccc(NC(=O)CCCc2nnc3n(CCC(C)C)c(=O)c4sccc4n23)c(OC)c1	-4.84%	–
CCOc1cc(C(=O)Nc2nnc3n2CCS3)cc(OCC)c1OCC	1.75%	–
Cc1ccc(CCNC(=O)Cn2c(-c3cccs3)cc3cc(F)ccc32)cc1	-0.536%	–
Cc1ccc(C(=O)N2c3ncnn3C3(CCCCC3)[C@@H]3CCCC[C@@H]32)cc1	-7.73%	–
O=C(Nc1ccon1)c1sc2ccccc2c1Cl	-23.4%	–
Cc1ccccc1Nc1c(-c2ccccc2)nc2ncccn12	-8.46%	–
CCOc1ccc(NC(=O)c2c(NC(=O)Cc3ccccc3)sc3c2CCCCC3)cc1	–	22.4 µM (active)
CC(C)OC(=O)c1c(NC(=O)c2ccco2)sc2c1CCCC2	-13%	–
Cc1noc(/C=C/N(C)C)c1S(=O)(=O)N1CCCC(C(=O)Nc2cccc(F)c2)C1 (configuration not stated)	-18.5%	–
Cc1ccc(OCC(=O)OCc2cc(=O)n3nc(C4CC4)sc3n2)cc1C	-2.32%	–
CCc1nnc(NC(=O)/C=C/c2ccc(C)o2)s1	-4.8%	–
COc1ccc(OC)c(-c2nc(C(N)=O)c3c(n2)n(-c2ccc4c(c2)OCO4)c(=O)n3C)c1	-10.3%	–
CC1=Nc2cc(C(=O)NCc3ccc(C)cc3)ccc2Sc2ccc(Cl)cc21	-7.16%	–
O=C(CSC1=NCCS1)Nc1nc(-c2ccccc2)cs1	-21.2%	–
O=C(Nc1ccc(Br)cc1)c1ccc(Br)c(S(=O)(=O)NCc2ccccc2)c1	6.02%	–
CCC1=C/C(=C\c2ccc3c(c2)OCO3)C(=O)S1	–	15.8 µM (active)
Oc1ccccc1N1CCN(C(=S)NCc2ccccc2)CC1	-17.4%	–
Cc1ccc(NC(=O)Cc2ccc(NC(=O)N3CCCCc4ccccc43)cc2)cc1	0.89%	–
Cc1c(/C=N\NC(=O)c2cc3ccccc3o2)c2ccccc2n1C	–	3.55 µM (active)
Cc1n[nH]c(=O)nc1N/N=C/c1cccs1	-16.7%	–
O=C1CSC2(C(=O)N(Cc3ccccc3)c3ccccc32)N1c1cccc(F)c1 (configuration not stated)	2.49%	–
Cc1ccc(Cl)cc1NC(=O)CCC(=O)N1CC(C)Sc2ccccc21 (configuration not stated)	-16.2%	–

SMILES	activity, negative = inhibition	Potency
NS(=O)(=O)c1ccc(NC(=O)COC(=O)c2c3c(nc4ccccc24)/C(=C\c2ccc4c(c2)OCO4)CCC3)cc1	-5.39%	–
CCc1cccc(NC(=O)c2cnc(N3CCOCC3)c3ccccc23)c1	-10.2%	–
CCOCCCNC(=O)c1cc2c(=O)n3ccccc3nc2s1	-11.4%	–
CCc1ccc(/C=C2\SC(N3CCOCC3)=NC2=O)cc1	-5.76%	–
Cc1ccc(CN2CCC(CNC(=O)c3cnn(-c4ccc(C)cc4)c3C3CCN(C(=O)OC(C)(C)C)CC3)CC2)cc1	-15.1%	–
O=C(CSc1nnc(Nc2ccccc2)s1)Nc1cccnc1Cl	-18.4%	–
CCN(CC)S(=O)(=O)c1ccc(C(=O)N=c2sc3cccc(OC)c3n2C)cc1	2.64%	–
Cc1nn(CC(=O)N/N=C/c2ccc(F)cc2)c(C)c1[N+](=O)[O-]	-6.13%	–
CCOC(=O)c1sc(NC(=O)COc2ncnc3ccccc23)c(C(=O)OCC)c1C	13.3%	–
Cc1ccc(C)c(NC(CC(=O)c2ccccc2)C(=O)OCC(=O)c2cccs2)c1 (configuration not stated)	-13.7%	–
COc1cc(CN(C(=O)c2ccccc2Br)c2ccccn2)cc(OC)c1OC	-13.1%	–
CCOC(=O)c1c(NC(=O)c2ccc(S(=O)(=O)N3CCCC(C)C3)cc2)sc2c1CCN(C(C)C)C2 (configuration not stated)	-15.9%	–
Cc1ccc(-c2nnc(SCc3ccccc3C)o2)cc1	-7.49%	–
CCCN(C(=O)Cn1ncc2c([nH]c3ccc(C)cc32)c1=O)c1ccccc1C	-8.01%	–
CN(C)S(=O)(=O)c1cccc(C(=O)Nc2cccnc2)c1	9.97%	–
Cc1ccc(Cl)cc1NC(=O)c1ccccn1	-6.15%	–
CSc1nc(=O)c2c(n1C)NC(=O)CC2c1ccccc1OC(C)C (configuration not stated)	5.27%	–
Cc1cccc(S(=O)(=O)CC(=O)Nc2nc(-c3ccccc3)cs2)c1	-17.8%	–
COc1cc(C(=S)NCc2ccccc2)cc(Br)c1O	–	35.5 µM (active)
Cc1cc(C)c2nc(NC(=O)c3ccc4c(c3)OCO4)sc2c1	-7.3%	–
COc1ccc(Br)cc1/C=N/n1c(C)nnc1C	-2.94%	–
CCOC(=O)N1CCN(CC(=O)Nc2cc(C)nn2-c2nc3ccccc3s2)CC1	-20.1%	–
COc1ccc(N2CCN(C(=O)CSc3nc4cc(OC)c(OC)cc4cc3C#N)CC2)cc1	-10.6%	–
CCOc1ccc(CC(=O)NCCc2csc3nc(-c4ccccc4F)nn23)cc1	-7.65%	–
